FLuc counter: inhibits or activates purified firefly luciferase, miR-21 counter-screen. purified FLuc, Km substrates, luminescence inhibition. Potency, µM (titrated, usually from 57.5 µM), for inactives: at the highest dose activity change, negative = inhibition, most hits filed as inhibitors. hit rate 6.9% among 360,000. AID 588342;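 also: plate controls were vehicle for no effect and reference inhibitor for full effect; nearly all actives have a fitted effect of over 55% in size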
Target sequence (P08659 whole entry, looked up): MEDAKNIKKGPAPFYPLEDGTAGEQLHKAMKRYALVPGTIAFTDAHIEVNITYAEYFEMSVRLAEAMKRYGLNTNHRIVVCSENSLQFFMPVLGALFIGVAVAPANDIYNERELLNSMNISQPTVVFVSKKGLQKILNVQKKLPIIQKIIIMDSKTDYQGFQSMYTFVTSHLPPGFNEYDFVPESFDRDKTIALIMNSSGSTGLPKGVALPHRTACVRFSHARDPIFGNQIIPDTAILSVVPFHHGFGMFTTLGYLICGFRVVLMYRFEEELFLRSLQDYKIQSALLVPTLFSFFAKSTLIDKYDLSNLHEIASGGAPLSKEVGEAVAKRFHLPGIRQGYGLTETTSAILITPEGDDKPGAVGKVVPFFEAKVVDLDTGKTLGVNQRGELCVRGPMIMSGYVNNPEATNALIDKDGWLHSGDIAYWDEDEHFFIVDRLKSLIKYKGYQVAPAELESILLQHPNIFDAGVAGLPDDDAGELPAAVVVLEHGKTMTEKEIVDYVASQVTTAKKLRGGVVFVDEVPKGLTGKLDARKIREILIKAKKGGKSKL
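Purified P. pyralis luciferase (10nM final) with 10uM D-luciferin and 10uM ATP (Km levels) in 50mM Tris acetate pH 7.5, 10mM Mg acetate, 0.01% Tween-20, 0.05% BSA; qHTS 6-point titration, ~60 µM downward; luminescence read.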
KinaseGlo FLuc: Kinase-Glo luciferase inhibition (counter-screen) | Q27757 | Kinase-Glo luciferase, ATP luminescence, 8 min | Potency, µM (series often up to 38.3 µM), for the others: top-dose activity change, negative = inhibition, usual class: inhibitors | hit rate 0.28% among 200,000 | AID 1379; also: % is scaled to controls: 0 for no effect and ±100 for the full control effect; nearly all actives have a fitted effect of over 60% in size
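Kinase-Glo luciferase light output from ATP and luciferin was measured with 10 uM ATP, within the enzyme's linear range. Buffer: 50 mM imidazole pH 7.2, 50 mM KCl, 7 mM MgCl2, 0.01% Tween 20, 0.05% BSA; luminescence read after 8 min at ambient temperature.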
ELG1 genotox: inducers of genotoxicity in HEK293T ELG1-luciferase cells; HEK293T ELG1-luciferase reporter, luminescence, 16 h; Potency, µM (titrated, usually from 46 µM), for the others: at the highest dose activity change, positive = activation, most hits filed as activators; hit rate 1.3% among 330,000; also: % of control where 0% means no effect; nearly all actives have a fitted effect of over 60% in size
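Screening used a luciferase reporter fused to human ELG1 in HEK293T cells. Luminescence was read on a CCD plate imager after 16 hr exposure and 30 min ONE-Glo incubation.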
Rab9 prom act: Rab9 promoter activation. Huh7 Rab9 promoter-luciferase reporter, luminescence, 24 h. Potency, µM (series often up to 9.22 µM), inactives show at the highest dose activation, negative = inhibition, actives largely listed as activators. hit rate 2.8% among 320,000; also: % of control where 0% means no effect; nearly all actives have a fitted effect of over 60% in size
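Luciferase signal after 10 min detection reagent at ambient indicates Rab9 promoter upregulation; stably transfected Huh7 cells were treated 24 h with compound in DMSO at 37 °C, 5% CO2.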
NPC1 promoter act: activates the NPC1 promoter; Huh7 NPC1 promoter luciferase reporter, 24 h; Potency, µM (titrated, usually from 9.22 µM), inactives show top-dose activation, usual class: activators; hit rate 2.4% among 320,000; AID 485313; also: % of control where 0% means no effect; nearly all actives have a fitted effect of over 60% in size
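NPC1 promoter–luciferase Huh7 cells; 24 h compound; luminescence.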
SMN2 splice up: enhancers of SMN2 splice variant expression. HEK293 SMN2-luciferase splicing reporter, luminescence, 30-36 h. Potency, µM (series often up to 46.1 µM), inactives show at the highest dose activity change, positive = activation, hits mostly activators. hit rate 2.8% among 210,000. AID 1458; also: % of control where 0% means no effect; nearly all actives have a fitted effect of over 55% in size
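HEK293 cells carry an SMN2 minigene-luciferase reporter in which exon 7 inclusion puts luciferase in frame. Cells were seeded at 2000 cells/well, attached for 10-12 hours, then exposed to compounds for 30-36 hours at 37C before ONE-Glo luminescence.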
Active calls of the source: *; ? = inconclusive; · = not tested or not shown; [ ] = dose if it differs, or a comment. Only some compounds are listed: those with a hit (about 7.3% of all), similar ones and a draw of the others. Calls follow the shape of the dose curve; as a rule, active = well fitted curve in the direction sought with a large enough effect; inconclusive = small, poorly fitted or top-dose-only effect, or another doubt; inactive = no such curve, though single readings can be large; an effect the other way counts as inactive or inconclusive. Potency is read from the fitted curve at half-maximal effect.

SMILES | FLuc counter | KinaseGlo FLuc | ELG1 genotox | Rab9 prom act | NPC1 promoter act | SMN2 splice up
Cc1ccc2nc(-c3ccc(NC(=O)c4ccc(S(C)(=O)=O)cc4)cc3)sc2c1 | 2% | · | · | · | · | ·
c1coc(-c2nnc(-c3ccco3)nn2)c1 | 17µM* | · | 4% | ? | ? | ·
O=C(COC(=O)Cc1ccsc1)Nc1ccc(Br)cc1 | ? | · | 6% | -4% | -2% | ·
CCOC(=O)c1c(C)[nH]c(C(=O)OCCOc2ccccc2C)c1C | 3.4µM* | 6% | ? | 4µM* | 4µM* | 3.5µM*
O=C(Oc1cccnc1)c1ccco1 | 3% | 14% | 3% | -5% | -5% | -10%
CCCN1C(=O)/C(=C/c2ccc(N3CCCC3)c(C)c2)NC1=S | ? | -7% | 3% | 0% | 0% | -32%
CCC(CC)c1nnc(NC(=O)C2CC(=O)N(CCc3ccc(OC)c(OC)c3)C2)s1 (stereo not given) | 3% | · | -5% | -5% | -2% | ·
COc1cccc(N(C(=O)c2ccco2)c2nc(-c3sc(NC(=O)c4ccco4)nc3C)cs2)c1 | ? | -9% | -4% | -22% | -21% | -56%
Cc1nc(Nc2ccccc2)sc1C(=O)c1ccc(F)cc1 | 19µM* | · | 15% | ? | ? | ·
Cc1cccc(-c2cc(N)n(-c3ccccc3)n2)c1 | 4.3µM* | -24% | ? | 0.79µM* | 1.3µM* | 11µM*
COc1ccc(C2N(c3ccccn3)C(=O)C3CCCN32)c(OC)c1 (stereo not given) | 3% | 5% | -1% | 2% | -4% | 8%
O=C(COC(=O)c1cccnc1Cl)c1ccc(Cl)s1 | · | · | -1% | · | · | ·
O=C(NCCC1=CCCCC1)c1ccc(CN2CCOCC2)cc1 | 24µM* | -4% | ? | 1.4µM* | 2.8µM* | 13µM*
COc1ccc(N(Cc2cc3cccc(C)c3[nH]c2=O)S(=O)(=O)c2ccc(OC)cc2)cc1 | 5% | · | -7% | 3% | -2% | ·
Cn1c(=O)n(C)c2cc(N3CCOCC3)c(NS(=O)(=O)c3ccc(Br)cc3)cc21 | 0% | · | · | · | · | 13µM*
Cc1nc2c(Cl)cc(Cl)cc2[nH]1 | 2% | 8% | -4% | 6% | 2% | -18%
CC1(C)CC(=O)C(CC(=O)NC(=O)NCc2ccccc2)=C(O)C1 | 5% | 3% | -3% | -3% | -1% | -14%
C=CCOc1ccc(/C=C2\SC(=Nc3cccnc3)NC2=O)cc1 | 7.6µM* | · | 9% | 1% | -3% | ·
Cn1nccc1C(=O)N/N=C/c1c(O)ccc2ccccc12 | ? | · | ? | -42% | -29% | ·
Cc1cnc(-c2nnc(N(C)C(=O)c3cccnc3)s2)cn1 | -1% | -1% | 15% | 5% | 4% | 4%
O=C(c1ccco1)N1CCN(S(=O)(=O)c2ccc(C3CCCCC3)cc2)CC1 | 3% | 3% | -5% | -13% | -3% | -74%
O=C(O)c1cccc(NC(=O)c2ccccc2NC(=O)c2ccco2)c1 | ? | · | 1% | -2% | -5% | ·
C=CCn1c(C)cc(C(=O)CN2NS(=O)(=O)c3ccccc3C2=O)c1C | 1.7µM* | 3% | 21µM* | ? | 18% | -15%
Nc1nc(SCC(=O)NC2CCCCC2)[nH]c(=O)c1-c1ccccc1 | 2% | -3% | 2% | 2% | -1% | -3%
CC(NC(=O)c1ccc2c(c1)N(Cc1ccc(Cl)cc1)C(=O)c1ccccc1S2(=O)=O)c1ccccc1 (stereo not given) | 2% | · | · | · | · | 11%
SMILES | FLuc counter | KinaseGlo FLuc | ELG1 genotox | Rab9 prom act | NPC1 promoter act | SMN2 splice up
CCNC(=S)Nc1ccc(N2CCCCC2)cc1 | -14% | -1% | 15% | 25% | 26% | 18µM*
O=C(CC(Nc1ccccc1)C(=O)O)c1ccccc1 (stereo not given) | 0.85µM* | ? | ? | 2.8µM* | 3.2µM* | 13µM*
CCN(c1ccc(NC(=O)COC(=O)c2ccc(C)c(S(=O)(=O)N3CCOCC3)c2)cc1)C(C)C | 17µM* | -2% | · | · | · | -9%
CCOC(=O)c1sc(-n2[nH]c(C)cc2=O)nc1C | 15µM* | -3% | 2% | 2% | 11% | -3%
Cc1oc(-c2ccc(-c3ccccc3)cc2)nc1CN(CCO)C(C)C | 11µM* | · | ? | ? | ? | ·
O=C(Nc1ccc2ccccc2n1)C1CCCCC1 | 6µM* | · | ? | 0.79µM* | 1.1µM* | ·
Cc1ccc(NC(=O)c2cc3c(=O)oc4ccccc4c3s2)nc1 | -1% | -1% | 7% | 1% | 1% | 0%
Cc1cc2nc(-c3ccc[nH]c3=O)n(Cc3ccc(F)cc3)c2cc1C | -16% | · | -1% | -3% | -1% | ·
COC(=O)C1CCN(C(=O)Cc2ccc(Br)cc2)CC1 | -7% | -1% | ? | 10% | 0% | ?
O=C(Cc1ccccc1)Nc1ccc(-c2nnc(-c3ccco3)o2)cc1 | 3% | 1% | 2% | 8% | 0% | 1%
COc1cccc(/C=N/Nc2c(Cl)cncc2Cl)c1O | 9.5µM* | · | 11% | 28% | ? | ·
Cc1cccc(/C=N/NC(=O)c2cccc(NC(=O)c3ccccc3)c2)n1 | 11µM* | · | 0% | 8% | 1% | ·
Cc1cc(C)c2nc(N3CCC(C(=O)NCCCN4CCCC4=O)CC3)sc2c1 | ? | · | 0% | -4% | -8% | ·
CSc1cccc(N=C2C(=O)Nc3ccccc32)c1 | -4% | · | 1% | 15% | -4% | ·
COc1ccccc1NS(=O)(=O)c1cccc(NC(=O)c2[nH]c(C)c(C(C)=O)c2C)c1 | 6% | · | -2% | -2% | -2% | ·
O=c1nc(Nc2ccc(OCc3ccccc3)cc2)sc2ncccc12 | -2% | -2% | -3% | 13% | -2% | 3.5µM*
O=C(Nc1nc(-c2ccc(Cl)cc2Cl)cs1)C1CCCO1 (stereo not given) | ? | 1% | 11% | -5% | 2% | -12%
CCc1ccc(-n2nc3cc(C)c(NC(=O)c4cc(OC)cc(OC)c4)cc3n2)cc1 | 1.3µM* | · | · | · | · | 2%
O=C(Nc1ccccc1)OCc1cncs1 | -11% | -8% | 8% | 20% | 6% | 9%
O=c1c2ccccc2nc(COc2ccccc2)n1/N=C/c1c[nH]c2ccccc12 | -4% | 1% | 0% | 1% | -1% | 0%
CC1=NN(c2ccccc2)C(=O)/C1=C\c1cn(-c2ccccc2)nc1C | ? | 3% | 2% | -3% | -4% | 5%
Cc1nc(NC(=O)c2cc3c(s2)CCCCC3)sc1C(=O)N(C)C | 13µM* | 0% | ? | ? | ? | ?
CCn1c(COc2ccccc2)nc2ccccc21 | ? | -5% | 21% | 2% | 2% | 3%

Bioassay records as filed in PubChem BioAssay.
